# Compound activity: PubChem BioAssay, several laboratories
# In the library only some 2% were active in any assay of this set; here they are far more common.
# Beta apoptosis: blocks beta cell apoptosis | INS-1E cytokine-induced death, ATP luminescence, 48 h; percent of positive-control rescue, neutral wells zero | protection from apoptosis, % (no concentration beside the values) | actives 0.8% (n = 300,000) | AID 435005;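 active means Every replicate reaches about 75%, or at least half do and their mean reaches it too, limit read from the data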;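 further: 0% = cytokine-treated negative control wells and 100% = positive control rescue; higher means more ATP so stronger rescue from cytokine killing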
# Shn3 3UTR inh: reduces Shn3 3'UTR luciferase signal in osteoblasts | inhibition, % at 12.5 µM | actives 0.52% (n = 360,000) | AID 588674 | Clone20 osteoblast Shn3 3'UTR firefly luciferase, 24 h;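 active means mean inhibition of at least 75% with every replicate also reaching 75%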;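 further: 0% = median of neutral control wells and 100% = pilot-screen positive control compound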
# Jurkat NFkB inh: inhibitors of the PMA/ionomycin-induced NF-kB reporter in Jurkat cells. PMA/ionomycin-induced NF-kB luciferase reporter, luminescence. inhibition, % at 4 µM. actives 0.53% (n = 330,000); in the data active means inhibition above about 50%
# Calb FLC: C. albicans growth modulation with fluconazole; C. albicans CaCi-2 (fluconazole-resistant clinical isolate) + fluconazole, Alamar Blue growth, 48 h; growth inhibition, % (no concentration beside the values); actives 0.57% (n = 300,000); AID 1979;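 active means growth inhibition above about 58% in most replicates, limit read from the data, passing the limit was not always enough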;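 further: all wells also contain fluconazole at 8 µg/ml as a sub-toxic cotreatment; 0% = median of DMSO wells and 100% = median of geldanamycin control wells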
# 697 NFkB inh: inhibitors of the PMA/ionomycin-induced NF-kB reporter in 697 B cells | 697 B-cell NF-kB luciferase reporter, 16 h | inhibition, % at 4 µM | actives 0.33% (n = 330,000) | AID 435022; in the data active means inhibition above about 35%
# * = called active by the depositor; · = no result shown.
SMILES,Beta apoptosis,Shn3 3UTR inh,Jurkat NFkB inh,Calb FLC,697 NFkB inh
O=C(Nc1ccc(OC(F)F)cc1)Nc1cccc(C(F)(F)F)c1,78*,-1,8,-18,-12
COc1ccc(NC(=O)C2CCN(S(=O)(=O)c3ccc(N4CCCC4=O)cc3)CC2)cc1OC,1,14,6,-6,13
Cc1ccc(NS(=O)(=O)c2ccc(NC(=O)CSc3ccc(Cl)cc3)cc2)c(C)c1,-5,29,-2,2,5
CC(NC(=O)CCc1nc2cc(S(=O)(=O)N3CCOCC3)ccc2n1C)c1ccc(S(N)(=O)=O)cc1 (configuration not stated),-2,-4,23,6,-9
COc1cc(C(=O)Oc2ccccc2/C=N/NC(=O)c2ccc(Cl)cc2Cl)cc(OC)c1OC,92*,6,-2,-3,-68
CCOc1cccc(-c2c(C(=O)N/N=C/c3cccs3)nnn2-c2nonc2N)c1,·,25,-2,-10,-24
CC(=O)Nc1ccc(NC(=O)C(C)OC(=O)c2ccccc2NS(=O)(=O)c2cccs2)cc1 (configuration not stated),-1,-5,10,0,9
O=C(NNC(=O)c1cc([N+](=O)[O-])ccc1Cl)c1cccs1,2,-18,-14,9,11
CCCCCCCC/C=C\CCCCCCCC(=O)NCCO,-2,2,10,·,8
Cc1ccccc1NC(=S)N/N=C/C(C)c1ccccc1 (configuration not stated),-3,10,5,-2,-6
Cc1c(C(=O)N(Cc2cccc(Br)c2)C2CCS(=O)(=O)C2)oc2ccccc12 (configuration not stated),12,86*,-17,29,-40
CC(=O)Nc1ccc(S(=O)(=O)NCCC(=O)N2CCC(Cc3ccccc3)CC2)cc1,4,21,8,·,-22
CN(C)CCCNC(=O)c1cc(C(=O)c2ccccc2)c[nH]1,2,-5,-2,9,-6
CCOc1ccc(NC(=O)NNC(=O)c2ccc3ccccc3c2O)cc1,-3,-4,16,85*,-21
COc1ccc(C(C(=O)NC2CCCCC2)N(C(=O)c2ccco2)c2ccc(-n3cnnn3)c(C)c2)cc1 (configuration not stated),-5,-16,-1,-7,-9
Cc1ccccc1S(=O)(=O)N1C[C@H]2CON(C)[C@H]2C[C@H]1c1cccc(Oc2ccccc2)c1,·,1,·,·,·
CN(CC(=O)Nc1cccc(S(=O)(=O)N2CCOCC2)c1)CC(=O)Nc1ccc(Cl)c(C(F)(F)F)c1,4,88*,13,8,-41
Cc1ccc(NC(=O)c2nc[nH]c2C(=O)NCCCCCCNC(=O)c2[nH]cnc2C(=O)Nc2ccc(C)cc2)cc1,22,1,9,·,6
O=C(c1cc(-c2ccccc2)n[nH]1)N1CCc2c([nH]c3ccccc23)C1c1ccccn1 (configuration not stated),-2,-2,8,98*,21
COc1ccc(OC)c(NC(=O)CS(=O)(=O)Cc2ccccc2)c1,·,-15,1,10,-19
N#Cc1ccc(-c2ccc(OCC(=O)Nc3cccnc3)cc2)cc1,-6,89*,35,-12,3
O=C(Nc1cccc(F)c1)c1ccc2ncsc2c1,·,-30,-68,111*,-91
Cc1c(O)ccc2c(CN3CCN(Cc4ccccc4)CC3)cc(=O)oc12,-3,-16,14,5,7
COc1ccc(C2/C=C\CN(C(=O)c3ccc(C)cc3)[C@H](Cc3ccccc3)C(=O)N2Cc2ccc(F)cc2)cc1 (some centres not stated),78*,87*,33,11,18
COc1ccc(C)cc1NC(=O)NNC(=O)c1cc2ccccc2cc1O,0,-19,-10,93*,-4
SMILES,Beta apoptosis,Shn3 3UTR inh,Jurkat NFkB inh,Calb FLC,697 NFkB inh
Cc1cc(/C=N/n2c(COc3ccccc3C)nc3ccccc3c2=O)c(O)c([N+](=O)[O-])c1,79*,81,-2,91*,-45
Cc1ccc(-c2cn3cccc(C)c3n2)cc1,·,-33,·,-1,·
COc1ccc(C2c3cc(OC)c(OC)cc3CC3C(=O)OCC32)cc1OC (configuration not stated),·,-29,·,·,·
Cc1ccc(-n2c(Cc3ccccc3)n[nH]c2=S)c(C)c1,-7,-5,-11,72*,-9
COc1cc(C(=O)Oc2c(CN3CCOCC3)cc(Cl)c3cccnc23)cc(OC)c1OC,93*,79,12,94*,-3
COc1ccc(Oc2nc(-c3ccccn3)ncc2OC)cc1,3,5,5,-2,11
COc1ccc(CCNC(=O)c2c(O)c3ccccc3n(C)c2=O)cc1,-6,-5,1,96*,4
Cc1ccc(C(=O)NCc2ccco2)cc1S(=O)(=O)Nc1cccc(Cl)c1,-4,-22,-10,113*,-25
CCOC(=O)c1sc(NC(=O)Nc2ccc(Cl)cc2)cc1C,89*,38,-22,-12,-22
